Experimental data published in PubChem BioAssay (EPA / NIEHS).
Results filed as inconclusive are left out. The source made the active and inactive calls. Rule for the calls: active = hit-call score of the fitted dose curve at least 0.9, where 1 is the maximum; inconclusive = response in the unintended direction; inactive = score below 0.9.

read-out: Broad substrate specificity ATP-binding cassette transporter ABCG2 (Homo sapiens) (UniProt Q9UNQ0); assay: CLD_ABCG2_24hr: CellzDirect (CLD) Gene Expression Assay for ABC Transporter (ABCG2) at 24 hours (AID 2283685)
Procedure: CLD_24hr is a cell-based, multiplexed-readout assay that uses hepatocyte, a human liver primary cell, with measurements taken at 24 hours after chemical dosing in a 96-well plate.CLD_ABCG2_24hr is one of 16 assay component(s) measured or calculated from the CLD_24hr assay. It is designed to make measurements of mRNA induction, a form of inducible reporter, as detected with chemiluminescence signals by Quantitative Nuclease Protection Assay (qNPA) technology.Data from the assay component CLD_ABCG2_24hr was analyzed at the endpoint, CLD_ABCG2_24hr, in the positive analysis fitting direction relative to DMSO as the negative control and baseline of activity. Using a type of inducible reporter, gain-of-signal activity can be used to understand changes in the reporter gene as they relate to the gene ABCG2. Furthermore, this assay endpoint can be referred to as a primary readout. To generalize the intended target to other relatable targets, this assay endpoint is annotated to the transporter intended target family, where subfamily is ABC transporter.
Human hepatocyte cultures were treated daily for two consecutive days with fresh dosing solutions containing appropriate concentrations of the 320 ToxCast chemicals (chemical identities were blinded to CellzDirect and other ToxCast collaborators), vehicle control (0.2% DMSO), and positive control inducers as summarized in Table 1. Due to the large number of treatment groups and chemicals examined, the ToxCast chemicals were divided into two groups (spanning two independent cultures of hepatocytes from separate donor preparations (Hu778: ToxCast plates 1 and 2; Hu776: ToxCast plates 3 and 4). Each preparation of human hepatocyte cultures was treated with respective vehicle control, medium only control, set of six positive controls/reference chemicals for the five hepatic receptor pathways, and a subset of eight of the ToxCast chemicals (indoxacarb, pyrithiobac-sodium, norflurazon, cyhalofop-butyl, methomyl, thiram, acetochlor, and propiconazole). These replicate data, coupled with internal replicates designed within the blinded ToxCast chemical library, provided additional data to evaluate interindividual differences between hepatocyte preparations and their potential impact on chemical profiles.Cell morphology and integrity were evaluated using phase-contrast microscopy as an indicator of hepatocyte cell health (Tyson & Green, 1987). Cultures for each treatment group (i.e., media, vehicle [0.2% DMSO], positive control inducers [multiple concentrations], and the ToxCast chemicals [multiple concentrations]) were observed and cell morphology was assessed relative to vehicle control cultures at each harvest time point (0, 6, 24, or 48 h). […] Images were evaluated at the conclusion of the study to assess changes in cell integrity and account for the effects of chemical exposure on uncharacteristic changes in concentration-dependent gene expression profiles. The results from these determinations of apparent cytotoxicity were annotated (yes/no) alongside the corresponding qNPA data for reference.At the conclusion of each treatment period, hepatocyte cultures (96-well) were washed with 1 volume of HBSS, lysed by addition of 25 ul ArrayPlate lysis buffer (HTG, Tucson, AZ), and 70 ul/well of Denaturation Oil, denatured by incubation at 95C for 10 min, and frozen at approximately -70C until analysis by nuclease protection assay (qNPA) (Roberts et al., 2007). For qNPA analysis, cell lysates were thawed at 50C for approximately 30 min, qNPA probes were added, and samples were incubated at 95C for 10 min to begin the detection process by denaturing the target RNA, dissociating the duplexes and secondary structure hybridization. At the conclusion of the hybridization period, S1 nuclease reagent was added to each sample to digest all nonprotected nucleotides at 50C for 60-90 min. […]

Sequence of Broad substrate specificity ATP-binding cassette transporter ABCG2 (Homo sapiens) (Q9UNQ0 whole entry, looked up): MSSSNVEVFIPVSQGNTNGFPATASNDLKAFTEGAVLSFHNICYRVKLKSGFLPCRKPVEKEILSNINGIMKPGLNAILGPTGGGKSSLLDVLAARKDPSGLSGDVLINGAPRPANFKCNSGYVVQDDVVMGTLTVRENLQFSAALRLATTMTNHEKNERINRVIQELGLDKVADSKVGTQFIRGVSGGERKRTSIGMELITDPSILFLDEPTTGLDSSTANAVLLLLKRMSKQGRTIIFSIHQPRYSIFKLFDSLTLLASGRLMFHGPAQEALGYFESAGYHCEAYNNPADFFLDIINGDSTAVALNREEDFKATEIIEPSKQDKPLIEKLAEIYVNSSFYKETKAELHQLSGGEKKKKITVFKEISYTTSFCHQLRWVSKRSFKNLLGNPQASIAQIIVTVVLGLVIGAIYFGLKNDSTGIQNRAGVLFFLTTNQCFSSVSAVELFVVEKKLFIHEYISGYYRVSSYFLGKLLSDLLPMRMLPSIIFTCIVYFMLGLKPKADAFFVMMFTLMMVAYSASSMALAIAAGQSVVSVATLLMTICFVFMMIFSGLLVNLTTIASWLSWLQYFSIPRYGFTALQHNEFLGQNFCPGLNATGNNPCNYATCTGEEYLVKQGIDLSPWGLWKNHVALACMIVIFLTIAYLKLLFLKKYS

Row | SMILES | outcome
1 | CC(C)(C)c1ccc(CSc2cnn(C(C)(C)C)c(=O)c2Cl)cc1 | inactive
2 | Cc1c(F)c(F)c(COC(=O)C2C(/C=C(\Cl)C(F)(F)F)C2(C)C)c(F)c1F (configuration not stated) | inactive
3 | CCOC(=O)CC(SP(=S)(OC)OC)C(=O)OCC (configuration not stated) | inactive
4 | N#CC(CCc1ccc(Cl)cc1)(Cn1cncn1)c1ccccc1 (configuration not stated) | inactive
5 | CCOC(=O)C(Cl)Cc1cc(-n2nc(C)n(C(F)F)c2=O)c(F)cc1Cl (configuration not stated) | inactive
6 | CO/C=C(/C(=O)OC)c1ccccc1Oc1cc(Oc2ccccc2C#N)ncn1 | inactive
7 | CCCCNC(=O)n1c(NC(=O)OC)nc2ccccc21 | inactive
8 | CCCCOC(=O)c1ccccc1C(=O)OCCCC | inactive
9 | Fc1ccc(Oc2ccnc3cc(Cl)cc(Cl)c23)cc1 | inactive
10 | Oc1ccccc1-c1ccccc1 | inactive
11 | CC(C)Oc1cc(-n2nc(C(C)(C)C)oc2=O)c(Cl)cc1Cl | inactive
12 | CCOP(=S)(OCC)SCn1c(=O)oc2cc(Cl)ccc21 | inactive
13 | CN(C)C(=S)SSC(=S)N(C)C | inactive
14 | Cc1cc(Cl)ccc1OCC(=O)O | inactive
15 | CC1COC(Cn2cncn2)(c2ccc(Oc3ccc(Cl)cc3)cc2Cl)O1 (configuration not stated) | inactive
16 | C=CC1(C)OC(=O)N(c2cc(Cl)cc(Cl)c2)C1=O (configuration not stated) | inactive
17 | CS/C(C)=N/OC(=O)N(C)SN(C)C(=O)O/N=C(\C)SC | inactive
18 | COc1cnc(OC)n2nc(NS(=O)(=O)c3c(OCC(F)F)cccc3C(F)(F)F)nc12 | inactive
19 | CCCCNC(=O)OCC#CI | inactive

Row | SMILES | outcome
20 | O=C(O)COc1nc(Cl)c(Cl)cc1Cl | inactive
21 | N#Cc1nn(-c2c(Cl)cc(C(F)(F)F)cc2Cl)c(N)c1S(=O)C(F)(F)F (configuration not stated) | inactive
22 | COc1nc(C)nc(NC(=O)NS(=O)(=O)c2ccccc2CCC(F)(F)F)n1 | inactive
23 | COP(=S)(OC)Oc1nc(Cl)c(Cl)cc1Cl | inactive
24 | COc1nc(C)nc(NC(=O)NS(=O)(=O)c2ccccc2Cl)n1 | inactive
25 | C=CCC1=C(C)[C@@H](OC(=O)[C@@H]2[C@@H](C=C(C)C)C2(C)C)CC1=O | inactive
26 | OC(c1ccc(Cl)cc1)(c1cncnc1)c1ccccc1Cl (configuration not stated) | inactive
27 | C=CCC1=C(C)C(OC(=O)C2C(C=C(C)C)C2(C)C)CC1=O (configuration not stated) | inactive
28 | COc1nc(NC(C)C)nc(NC(C)C)n1 | inactive
29 | CC(Oc1ccc(Cl)cc1Cl)C(=O)O (configuration not stated) | inactive
30 | CCCC1COC(Cn2cncn2)(c2ccc(Cl)cc2Cl)O1 (configuration not stated) | inactive
31 | Cc1ccc(-c2c(Cl)nc(C#N)n2S(=O)(=O)N(C)C)cc1 | inactive
32 | C#CCOS(=O)OC1CCCCC1Oc1ccc(C(C)(C)C)cc1 (configuration not stated) | inactive
33 | COC(=O)C(C)Oc1ccc(Oc2ccc(Cl)cc2Cl)cc1 (configuration not stated) | inactive
34 | CCON=C(CC)C1=C(O)CC(c2c(C)cc(C)cc2C)CC1=O (configuration not stated) | inactive
35 | CCc1nn(C)c(C(=O)NCc2ccc(C(C)(C)C)cc2)c1Cl | inactive
36 | CNC(=O)ON=CC(C)(C)SC | inactive
37 | COC(=O)N(OC)c1ccccc1COc1ccn(-c2ccc(Cl)cc2)n1 | inactive
